Reference: PubChem BioAssay (NCATS)
Several values for one entry are separate records, joined by “and”; a condition that tells them apart may be missing. Identical values can stand only once. Inconclusive results are not listed. Activity calls are given as the source filed them. Unless noted, calls follow the shape of the dose curve; as a rule, active = well fitted curve in the direction sought with a large enough effect; inconclusive = small, poorly fitted or top-dose-only effect, or another doubt; inactive = no such curve, though single readings can be large; an effect the other way counts as inactive or inconclusive.

What was measured:
[1] = UWB1.289 Cancer Cell Toxicity qHTS against the NCATS CANVASS Library (AID 1347347); also: nearly all actives have a fitted effect of over 60% in size; also: potency is read from the fitted curve at half-maximal effect
Summary of the method: (§1)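 Step one: seed 1000 cells per well. Step two: incubate 4 h. Step three: add test compounds in 11 concentrations. Step four: culture 72 h, then add CellTiter-Glo and record luminescence after 15min.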

[2] = OV-SAHO Cancer Cell Toxicity qHTS against the NCATS CANVASS Library (AID 1347348); also: nearly all actives have a fitted effect of over 55% in size; also: potency is read from the fitted curve at half-maximal effect
Summary of the method: as §1

[3] = Panc-1005 Cancer Cell Toxicity qHTS against the NCATS CANVASS Library (AID 1347349); also: nearly all actives have a fitted effect of over 60% in size; also: potency is read from the fitted curve at half-maximal effect
Summary of the method: as §1

[4] = U-118MG Cancer Cell Toxicity qHTS against the NCATS CANVASS Library (AID 1347351); also: potency is read from the fitted curve at half-maximal effect
Summary of the method: as §1

[5] = COV-362 Cancer Cell Toxicity qHTS against the NCATS CANVASS Library (AID 1347352); also: series mostly up to about 38 µM
Summary of the method: (§2)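 Luminescent ATP read-out (CellTiter-Glo, 15min at room temperature) measures survival after cells face an 11-point compound series for 72 hours at 37 degrees C/5% CO2.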

[6] = UWB1.289-WTBRCA1 Cancer Cell Toxicity qHTS against the NCATS CANVASS Library (AID 1347354)
Summary of the method: as §2

[7] = system: NAD(P)H diaphorase (Clostridium kluyveri); experiment: Diaphorse counterscreen qHTS: Assay Interference Panel against the NCATS CANVASS Library (AID 1347362)
Summary of the method: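 Clostridium kluyveri diaphorase in PBS + 0.01% Tween-20 preincubated 15 min with compounds. Resazurin and NADH then added for 5 min at room temperature in the dark; resorufin fluorescence read (ex 525, em 598).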

[8] = SDT Cancer Cell Toxicity qHTS against the NCATS CANVASS Library (AID 1347365); also: nearly all actives have a fitted effect of over 60% in size; also: potency is read from the fitted curve at half-maximal effect
Summary of the method: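 qHTS, SDT dog glioma line, 500 cells/well; cpds 11 pts; 72 hr, 37C, 5% CO2; CellTiterGlo ATP luminescence.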

[9] = J3T Cancer Cell Toxicity qHTS against the NCATS CANVASS Library (AID 1347371); also: potency is read from the fitted curve at half-maximal effect
Summary of the method: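 Cells plated at 500 per well, compounds pin-transferred, plates incubated 72 hr at 37C, then CellTiterGlo added and luminescence read to measure ATP content.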

[10] = target: Nuclear receptor subfamily 1 group I member 3 (Homo sapiens) (UniProt Q14994); experiment: qHTS for Constitutive Androstane Receptor (CAR) Antagonist screened against the NCATS CANVASS Library (AID 1347372); also: potency is read from the fitted curve at half-maximal effect
Chain of Nuclear receptor subfamily 1 group I member 3 (Homo sapiens) (Q14994 whole entry, looked up): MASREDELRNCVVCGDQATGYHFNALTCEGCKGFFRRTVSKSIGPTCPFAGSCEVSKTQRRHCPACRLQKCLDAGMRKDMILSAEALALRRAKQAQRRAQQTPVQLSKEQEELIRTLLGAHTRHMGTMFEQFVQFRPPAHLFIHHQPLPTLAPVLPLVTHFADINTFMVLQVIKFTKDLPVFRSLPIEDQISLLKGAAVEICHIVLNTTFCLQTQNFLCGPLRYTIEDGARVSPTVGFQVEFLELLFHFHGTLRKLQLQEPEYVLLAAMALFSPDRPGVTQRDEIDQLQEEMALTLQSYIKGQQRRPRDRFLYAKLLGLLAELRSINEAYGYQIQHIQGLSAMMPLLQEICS
Summary of the method: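 HepG2 cells stably carrying hCAR and CYP2B6-2.2kb luciferase reporter, 2500 cells/well, compound with 50 nM CITCO agonist for 24hr at 37C. ONE-Glo luminescence measured CAR activity; CellTiter-Fluor read viability.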

[11] = qHTS for Inflammasome Signaling Inhibitors: IL-1-beta AlphaLISA screen against the NCATS CANVASS Library (AID 1347379);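 also: human THP-1 cells primed with LPS then triggered with ATP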
Summary of the method: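 THP-1 cells pretreated 1 hr with compound (up to 57.5 uM final), then stimulated with LPS (250 ng/mL final) and ATP (1.25 mM final). Secreted IL-1B measured by AlphaLISA after 16 hr; glyburide as positive control.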

[12] = Vero-766 cells viability qHTS against the NCATS CANVASS Library: Counterscreen for Zika virus inhibition assay (AID 1347394); also: nearly all actives have a fitted effect of over 60% in size; also: potency is read from the fitted curve at half-maximal effect
Summary of the method: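 Counterscreen for toxicity: Vero 766 cells exposed 72 h to an 11-point compound series, viability by CellTiter-Glo.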

[13] = qHTS for inhibitors of Wild type Zika virus screened against the NCATS CANVASS Library (AID 1347396);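 also: ATP luminescence of surviving cells so rescue from viral cell killing; series mostly up to about 46 µM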
Summary of the method: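 Protection against wild-type Zika cytopathic effect is measured in African green monkey Vero 766 cells exposed to an 11-point compound series. Surviving cells are quantified by CellTiter Glo luminescence after 72 h.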

[14] = Viability qHTS for inhibitors of the SERCaMP assay screened against the NCATS CANVASS Library (AID 1347400); also: nearly all actives have a fitted effect of over 70% in size; also: potency is read from the fitted curve at half-maximal effect
Summary of the method: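 SH-SY5Y SERCaMP MJH297 cells, 1000/well; 4 h settle, 37C/5% CO2; pin-transferred cpds; 48 h; CellTiter-Glo lum. Pos ctrl bortezomib 0.0001 - 4.6 uM.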

[15] = target: Calcium and integrin-binding protein 1 (Homo sapiens) (UniProt Q99828); experiment: Primary qHTS for Identification of Calcium Integrin Binding Protein 1 (CIB1) Competitor (AID 1508620);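 also: GST tagged CIB1 binding a fluorescein labelled alphaIIb integrin peptide tracer; top concentration of the series differs between compounds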
Chain of Calcium and integrin-binding protein 1 (Homo sapiens) (Q99828 whole entry, looked up): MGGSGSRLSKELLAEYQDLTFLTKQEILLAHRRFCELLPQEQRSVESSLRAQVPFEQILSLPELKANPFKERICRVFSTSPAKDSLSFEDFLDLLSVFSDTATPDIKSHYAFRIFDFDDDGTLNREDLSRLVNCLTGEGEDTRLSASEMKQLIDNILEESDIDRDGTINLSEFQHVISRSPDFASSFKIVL
Summary of the method: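 Fluorescence polarization competition: GST-tagged CIB1 (1 uM final) preincubated with compound 15 min at room temperature, then FITC-labelled alphaIIb peptide (100 nM final) added. After 15 min at room temperature, polarization read at Ex 480/Em 540.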

[16] = NCATS anti-infectives library activity on the primary C. elegans qHTS viability assay (AID 1745855; calls by dose curve; also: potency is read from the fitted curve at half-maximal effect)
Summary of the method: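 Viability read-out is GFP fluorescence of PE254-GFP-FLuc C. elegans, measured by laser cytometry (488 nm) at day 0, 3 and 7. Ten L1 worms per well were incubated 7 days at 21 °C with compounds and bacterial capsules in S medium.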

[17] = qHTS for Antimalaria activity screened against the NCATS CANVASS Library (AID 1347380); also: nearly all actives have a fitted effect of over 40% in size; also: potency is read from the fitted curve at half-maximal effect
Summary of the method: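 Dd2 strain, infected erythrocytes 2.5% Hct final / 0.3% parasitemia. 11-pt qHTS titration, 72 h, 37C, 5% O2, 5% CO2. Lysis buffer + SYBR Green, 18 h, fluorescence 485/535 nm.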

[18] = HPAF-II Cancer Cell Toxicity qHTS against the NCATS CANVASS Library (AID 1347346); also: nearly all actives have a fitted effect of over 55% in size; also: potency is read from the fitted curve at half-maximal effect
Summary of the method: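 Luminescence from CellTiter-Glo, added after 72 h compound exposure and a 15 min room-temperature incubation, served as the viability readout. HPAF-II cells (1000/well) received an 11-point concentration series.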

Measured: Potency

COC(=O)[C@@]1(C)CCC[C@]2(C)c3cc(OC)ccc3CC[C@@H]12
not listed: [15] | [16] | [17] | [18]
inactive: all other assays above

O=C(/C=C\n1cnc(-c2cc(C(F)(F)F)cc(C(F)(F)F)c2)n1)NNc1cnccn1
active: [16] 25.8 µM
inactive: [15]

COc1cc2oc3ccccc3c(=O)c2cc1OC
inactive: [1] | [2] | [3] | [9] | [13] | [14]
active: [4] 30.6 µM | [17] 0.0049 µM

CC[C@H]1[C@@H](C)[C@@H](c2cc(OC)c(OC)cc2OC)[C@H](C)[C@@H](c2cc(OC)c(OC)cc2OC)[C@@]12C=C(OC)C(=O)C=C2OC
active: [18] 21.1 µM | [1] 23.6 µM | [3] 16.8 µM
inactive: [9]

CO[C@@H]1[C@H](O)[C@@H](C)O[C@@H](OC[C@@H]2C(C)OC(=O)/C=C/[C@H](C)C(O[C@@H]3O[C@H](C)CC4(OC(=O)O[C@@H]4C)C3O)[C@@H](C)CC(C)C(=O)/C=C/[C@H]3OC23)[C@@H]1OC (stereo partly drawn)
inactive: [18] | [12]
active: [1] 18.8 µM | [4] 16.8 µM | [9] 13.2 µM | [10] 20.9 µM | [17] 14.9 µM | [14] 42.8 µM

C[C@H](c1cnc(N)[nH]1)c1ccc(O)c2[nH]cc(-c3cnc(-c4c[nH]c5ccccc45)c(=O)[nH]3)c12
inactive: [1] | [2] | [3] | [4] | [5] | [6] | [9] | [10] | [12] | [14]

O=C1CCC(=O)N(O)CCCCCNC(=O)CCC(=O)N(O)CCCCCNC(=O)CCC(=O)N(O)CCCCCN1
active: [18] 7.49 µM | [2] 11.8 µM | [3] 8.41 µM | [8] 4.18 µM | [17] 4.72 µM
inactive: [7] | [9] | [10] | [11] | [13]

CC[C@@H](c1cc(OC)c(OC)cc1OC)[C@H](C)[C@@H](/C(C)=C/c1cc(OC)c(OC)cc1OC)c1cc(OC)c(OC)cc1OC
inactive: [1] | [4] | [6] | [9] | [10] | [11] | [12] | [13] | [14]
active: [17] 747 nM and 1.88 µM

COc1cc(C2C3=C(Cc4cc5c(cc42)OCO5)C(=O)OC3)cc(OC)c1OC (stereo not drawn)
active: [8] 0.118 µM | [10] 0.117 µM | [17] 9.41 µM | [14] 0.0604 µM
inactive: [7]

C/C1=C/[C@@H](C)[C@H](O)C/C=C/CC/C=C/C(=O)O[C@@H]1[C@H](C)C(=O)CCCC1CC(=O)NC(=O)C1
inactive: [11] | [17] | [13]

C[C@H]1CCC2(OC1)O[C@H]1C[C@H]3[C@@H]4CC(=O)[C@]5(O)C[C@H](O)CC[C@@]5(C)[C@H]4CC[C@@]3(C)[C@H]1[C@H]2C (stereo partly drawn)
active: [11] 24.3 µM
inactive: [2] | [4] | [7] | [10]

CC[C@@H]1[C@H](C)[C@H](c2cc(OC)c(OC)cc2OC)[C@@H](C)[C@H](c2cc(OC)c(OC)cc2OC)[C@]12C=C(OC)C(=O)C=C2OC
active: [18] 18.8 µM | [17] 2.98 µM | [12] 20.9 µM
inactive: [6] | [9] | [10]

C[C@H](CCC(O)C(C)(O)CO)[C@@]1(O)CC[C@@]2(C)C3=C(CC[C@@]21C)[C@@]1(C)CCC(OC(=O)CCC(=O)O)C(C)(C)[C@@H]1CC3 (stereo partly drawn)
inactive: [2] | [3] | [4] | [5] | [7] | [8] | [9] | [11] | [14]

CC(C)[C@@H]1CC(=O)c2coc3c2[C@H]1C[C@@H](C)C3=O
inactive: [18] | [6] | [7] | [9] | [11]

C=C1C(=O)O[C@H]2[C@H]1CCC(C)=C1CC[C@@](C)(O)[C@@H]12
inactive: [7] | [10] | [13]
active: [1] 18.8 µM | [2] 18.8 µM | [3] 16.8 µM | [8] 26.4 µM | [11] 9.68 µM | [14] 42.8 µM

C/C(=C\[C@H](C)C(=O)C[C@H](O)CC1CC(=O)NC(=O)C1)[C@@H]1OC(=O)CCCC/C=C/[C@@H](O)C[C@@H]1C
active: [1] 9.41 µM | [8] 2.35 µM | [11] 34.3 µM
inactive: [7] | [13]
